Activity calls are given as the source filed them. The calls were made as follows: active = hit-call score of the fitted dose curve at least 0.9, where 1 is the maximum; inactive = score below 0.9.

Experiment [1] concerns the target Transcription factor E2F1 (Homo sapiens) (UniProt Q01094). Kind of experiment: ATG_E2F_CIS: Attagene CIS-FACTORIAL HepG2 Assay for human E2F Transcription Factor 1 (AID 2282935). Particulars: HepG2 Attagene cis-reporter, E2F reporter RNA transcripts; actives raise or lower the signal. The procedure, abridged:
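Transient MRTU transfection of HepG2; 24 h compound exposure; RNA → oligo(dT) RT → PCR → FAM label → HpaI cut → CE fluorescence. Gain/loss of signal fit against DMSO.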

A short description of experiment [2]: ATG_E_Box_CIS: Attagene CIS-FACTORIAL HepG2 Assay for human Enhancer Box (E-box) (AID 2282936). Particulars: HepG2 E-box cis-reporter transcription, actives raise or lower the signal. Put shortly:
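Transiently transfected HepG2, endogenous TF-driven reporters, 24 h dosing. Readout: RT-PCR plus capillary electrophoresis of fluorescent reporter fragments. Gain or loss of signal fitted bidirectionally against DMSO baseline.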

A short description of experiment [3]: ATG_M_61_CIS: Attagene CIS-FACTORIAL HepG2 Assay for M61 Transcription Factor (Internal Marker) (AID 2282937). Particulars: HepG2 Attagene CIS-FACTORIAL M61 internal marker reporter; actives raise or lower the signal. Put shortly:
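Human liver HepG2, transient MRTU transfection (cis promoter elements), 24 h compound. Total RNA → oligo(dT) RT → PCR → FAM label → HpaI → CE. Internal background marker; bidirectional fitting, DMSO = baseline.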

The nature of experiment [4]: ATG_EGR_CIS: Attagene CIS-FACTORIAL HepG2 Assay for human Early Growth Response 1 (EGR1) (AID 2282938). The conditions noted are these: HepG2 Attagene CIS-FACTORIAL EGR reporter mRNA; actives raise or lower the signal. The procedure, abridged:
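Transient transfection of human HepG2 with multiple cis-regulated reporter units, chemical exposure 24 h, total RNA isolated. Reverse transcription, PCR, fluorescent labelling and capillary electrophoresis quantify reporter transcripts; activity fitted bidirectionally against DMSO.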

A short description of experiment [5]: ATG_M_19_CIS: Attagene CIS-FACTORIAL HepG2 Assay for M19 Transcription Factor (Internal Marker) (AID 2282939). Particulars: HepG2 Attagene CIS-FACTORIAL M19 internal marker reporter; actives raise or lower the signal. Put shortly:
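HepG2, MRTU transient transfection, 24 h dosing. Total RNA → RT-PCR → 6-FAM primer extension → HpaI digest → CE fluorescence. Bidirectional curve fit, DMSO negative control.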

Experiment [6] is described as follows: ATG_ERE_CIS: Attagene CIS-FACTORIAL HepG2 Assay for Estrogen Response Element (ERE) (AID 2282940). Particulars: HepG2 ERE cis-reporter, Attagene RNA transcript; actives raise or lower the signal. The procedure, abridged: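 After a 24 h chemical treatment, RNA from reporter-transfected HepG2 cells is reverse-transcribed, PCR-amplified and fluorescently labelled. Fragments separated by capillary electrophoresis give reporter signal; DMSO serves as negative control.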

Experiment [7] is described as follows: ATG_Ets_CIS: Attagene CIS-FACTORIAL HepG2 Assay for human Erythroblast Transformation Specific (ETS) (AID 2282941). Particulars: HepG2 ETS cis-reporter transcription, actives raise or lower the signal. Put shortly:
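RT-PCR/capillary electrophoresis fluorescence read-out of reporter mRNA; HepG2 transient multi-reporter transfection; 24 h compound exposure; gain or loss of signal fitted bidirectionally relative to DMSO.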

Experiment [8] concerns the target Hepatocyte nuclear factor 3-beta (Homo sapiens) (UniProt Q9Y261). In words: ATG_FoxA2_CIS: Attagene CIS-FACTORIAL HepG2 Assay for human Forkhead box A2 (FOXA2) (AID 2282942). The conditions noted are these: HepG2 cis-reporter transcription factor activity, 24 h; actives raise or lower the signal. The procedure, abridged:
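Transient MRTU transfection of HepG2 liver cells; 24 h treatment; total RNA → oligo(dT) RT → PCR → FAM primer extension → HpaI cut → CE. Bidirectional fit vs DMSO.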

The nature of experiment [9]: ATG_FoxO_CIS: Attagene CIS-FACTORIAL HepG2 Assay for human Forkhead box O (FoxO) (AID 2282943). Particulars: HepG2 Attagene cis-reporter, FoxO element, mRNA; actives raise or lower the signal. The procedure, abridged:
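HepG2 cells transiently transfected with cis-element-driven reporter units report endogenous FoxO activity. After 24 h chemical exposure, reporter mRNA quantified by RT-PCR, fluorescent labeling, HpaI digestion and capillary electrophoresis; bidirectional fit versus DMSO.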

Experiment [10] can be described thus: ATG_GATA_CIS: Attagene CIS-FACTORIAL HepG2 Assay for human GATA Binding Protein (AID 2282944). The conditions noted are these: HepG2 GATA cis-element reporter, Attagene multiplex mRNA; actives raise or lower the signal. Put shortly:
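Cells: HepG2, transiently transfected with cis-regulated reporter transcription units. Exposure: 24 h. Detection: RT-PCR plus capillary electrophoresis of FAM-labeled fragments. Analysis: bidirectional, DMSO as baseline.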

A short description of experiment [11]: ATG_GLI_CIS: Attagene CIS-FACTORIAL HepG2 Assay for human Zinc Finger Protein GLI1 (AID 2282945). Particulars: HepG2, Attagene cis-factorial reporter mRNA, GLI element; actives raise or lower the signal. Put shortly: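 Transiently transfected HepG2 cells report endogenous transcription factor activity via cis-element-driven reporter units. After 24 h compound exposure, reporter mRNA was measured by RT-PCR with capillary electrophoresis; bidirectional fitting against DMSO baseline.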

Experiment [12] can be described thus: ATG_GRE_CIS: Attagene CIS-FACTORIAL HepG2 Assay for human Glucocorticoid Response Elements (GRE) (AID 2282947). The conditions noted are these: HepG2 GRE cis-reporter, Attagene multiplex mRNA; actives raise or lower the signal. The procedure, abridged: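 Read-out: fluorescent reporter-transcript fragments separated by capillary electrophoresis after RT-PCR. Transiently transfected HepG2 cells carrying cis-element-driven reporter units were dosed for 24 h; gain or loss of signal fitted against DMSO control.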

Experiment [13] can be described thus: ATG_ISRE_CIS: Attagene CIS-FACTORIAL HepG2 Assay for human Interferon Regulatory Factor 1 (IRF1) binding to an Interferon-Stimulated Response Element (ISRE) (AID 2282948). Particulars: HepG2 ISRE cis-reporter (Attagene), mRNA transcription readout; actives raise or lower the signal. Put shortly:
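Read-out: fluorescent RT-PCR products resolved by capillary electrophoresis, reporting endogenous transcription factor activity via ISRE-driven reporter mRNA in transfected HepG2 cells dosed for 24 h; gain or loss fitted relative to DMSO.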

Experiment [14] in a line: ATG_M_32_CIS: Attagene CIS-FACTORIAL HepG2 Assay for M32 Transcription Factor (Internal Marker) (AID 2282949).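 Also: background control marker of the multiplexed CIS panel rather than a real target.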 Particulars: HepG2 Attagene cis-factorial M32 reporter, mRNA; actives raise or lower the signal. The procedure, abridged:
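Using DMSO as baseline, bidirectional curve fits were applied to reporter mRNA signals. These came from transiently transfected HepG2 cells exposed for 24 h, with RNA analysed by RT-PCR, FAM primer extension, HpaI digestion and CE.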

The nature of experiment [15]: ATG_M_06_CIS: Attagene CIS-FACTORIAL HepG2 Assay for M06 Transcription Factor (Internal Marker) (AID 2282950). Particulars: HepG2 Attagene CIS-FACTORIAL M06 internal marker reporter; actives raise or lower the signal. The procedure, abridged: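 Measured 24 h post-dosing in transiently transfected HepG2 cells, this internal-marker endpoint reports reporter mRNA via RT-PCR with fluorescent primer extension and capillary electrophoresis. DMSO served as negative control and baseline for bidirectional fitting.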

Experiment [16] deals with Hypoxia-inducible factor 1-alpha (Homo sapiens) (UniProt Q16665). In words: ATG_HIF1a_CIS: Attagene CIS-FACTORIAL HepG2 Assay for human Hypoxia Inducible Factor 1 (HIF1A) (AID 2282951). The conditions noted are these: HepG2 Attagene cis-factorial HIF1a reporter transcription; actives raise or lower the signal. The procedure, abridged: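 Transient MRTU transfection of human HepG2 liver cells, 24 h compound treatment, then total RNA isolation, oligo(dT) reverse transcription, PCR amplification, fluorescent labelling and capillary electrophoresis of reporter fragments. Gain or loss relative to DMSO.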
Chain of Hypoxia-inducible factor 1-alpha (Homo sapiens) (Q16665 whole entry, looked up, the tested form may be a part): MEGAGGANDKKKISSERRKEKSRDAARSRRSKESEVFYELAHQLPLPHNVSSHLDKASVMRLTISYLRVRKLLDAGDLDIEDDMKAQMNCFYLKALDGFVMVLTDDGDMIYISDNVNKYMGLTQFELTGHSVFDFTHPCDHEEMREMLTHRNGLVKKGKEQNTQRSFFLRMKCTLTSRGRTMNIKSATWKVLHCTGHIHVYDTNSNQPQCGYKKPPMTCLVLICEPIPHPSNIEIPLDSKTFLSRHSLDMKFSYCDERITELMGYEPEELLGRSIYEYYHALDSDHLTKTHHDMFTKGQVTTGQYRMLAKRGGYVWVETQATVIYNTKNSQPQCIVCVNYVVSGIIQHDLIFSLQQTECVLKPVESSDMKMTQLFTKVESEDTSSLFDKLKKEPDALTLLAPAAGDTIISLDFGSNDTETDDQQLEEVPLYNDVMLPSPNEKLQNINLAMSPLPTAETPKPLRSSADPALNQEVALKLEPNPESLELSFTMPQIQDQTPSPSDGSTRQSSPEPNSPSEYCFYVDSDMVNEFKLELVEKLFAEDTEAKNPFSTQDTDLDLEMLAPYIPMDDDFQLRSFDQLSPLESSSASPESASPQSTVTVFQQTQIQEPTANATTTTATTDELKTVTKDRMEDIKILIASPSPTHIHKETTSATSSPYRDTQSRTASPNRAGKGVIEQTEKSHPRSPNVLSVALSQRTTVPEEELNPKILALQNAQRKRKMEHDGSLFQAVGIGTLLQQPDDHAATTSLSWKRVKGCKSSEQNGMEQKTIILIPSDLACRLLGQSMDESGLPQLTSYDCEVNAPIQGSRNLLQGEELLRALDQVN

Experiment [17] deals with Hepatocyte nuclear factor 6 (Homo sapiens) (UniProt Q9UBC0). In words: ATG_HNF6_CIS: Attagene CIS-FACTORIAL HepG2 Assay for human Hepatocyte Nuclear Factor 6 (HNF6) (AID 2282952). The conditions noted are these: HepG2 Attagene cis-factorial HNF6 reporter transcription; actives raise or lower the signal. Put shortly:
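Readout: fluorescent reporter-transcript fragments resolved by capillary electrophoresis after RT-PCR, reflecting endogenous factor activity in transfected HepG2. Exposure 24 h. Gain or loss of signal fitted bidirectionally against DMSO.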

Experiment [18] addresses Heat shock factor protein 1 (Homo sapiens) (UniProt Q00613). Kind of experiment: ATG_HSE_CIS: Attagene CIS-FACTORIAL HepG2 Assay for human Heat Shock Transcription Factor 1 (HSE) (AID 2282953). The conditions noted are these: HepG2 HSE cis-reporter, Attagene RNA transcription; actives raise or lower the signal. The procedure, abridged:
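Reporter mRNA induction in HepG2 is measured 24 h after dosing, using transiently transfected multiplexed cis-regulated reporter units. Signal comes from capillary electrophoresis of labelled RT-PCR products, with DMSO as negative control.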

Experiment [19] can be described thus: ATG_MRE_CIS: Attagene CIS-FACTORIAL HepG2 Assay for human Metal Responsive Element (MRE) (AID 2282954). The conditions noted are these: HepG2 MRE cis-reporter transcription, Attagene multiplex; actives raise or lower the signal. The procedure, abridged:
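RT-PCR/capillary electrophoresis readout of reporter mRNA, 24 h post-dosing, in HepG2 cells transfected with multiplexed cis-regulated reporter constructs. Gain or loss of signal fitted bidirectionally against DMSO baseline.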

Experiment [20] concerns the target Bile acid receptor (Homo sapiens) (UniProt Q96RI1). Kind of experiment: ATG_IR1_CIS: Attagene CIS-FACTORIAL HepG2 Assay for human Nuclear Receptor Subfamily 1 Group H Member 4 (NR1H4), IR1 submotif (AID 2282946). The conditions noted are these: IR1 reporter transcription, actives raise or lower the signal. The procedure, abridged:
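Fluorescence of capillary-separated, HpaI-digested RT-PCR reporter products gave IR1-element mRNA induction in HepG2 cells 24 h after dosing. Endogenous transcription factors drove the cis-regulated reporters; activity was fitted bidirectionally against DMSO.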

Chain of Hepatocyte nuclear factor 3-beta (Homo sapiens) (Q9Y261 whole entry, looked up): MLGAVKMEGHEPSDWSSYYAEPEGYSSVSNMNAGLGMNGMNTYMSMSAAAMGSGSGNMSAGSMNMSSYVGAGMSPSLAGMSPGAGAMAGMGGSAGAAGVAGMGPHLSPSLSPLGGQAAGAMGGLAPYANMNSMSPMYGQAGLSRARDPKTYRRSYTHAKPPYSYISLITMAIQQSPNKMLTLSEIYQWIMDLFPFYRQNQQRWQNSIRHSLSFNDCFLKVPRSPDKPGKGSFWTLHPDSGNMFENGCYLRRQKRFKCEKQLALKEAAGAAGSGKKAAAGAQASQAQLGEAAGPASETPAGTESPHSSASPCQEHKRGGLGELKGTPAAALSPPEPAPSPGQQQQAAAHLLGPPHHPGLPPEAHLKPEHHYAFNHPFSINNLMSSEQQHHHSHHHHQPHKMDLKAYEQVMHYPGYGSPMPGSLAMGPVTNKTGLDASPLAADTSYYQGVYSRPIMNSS
Chain of Heat shock factor protein 1 (Homo sapiens) (Q00613 whole entry, looked up): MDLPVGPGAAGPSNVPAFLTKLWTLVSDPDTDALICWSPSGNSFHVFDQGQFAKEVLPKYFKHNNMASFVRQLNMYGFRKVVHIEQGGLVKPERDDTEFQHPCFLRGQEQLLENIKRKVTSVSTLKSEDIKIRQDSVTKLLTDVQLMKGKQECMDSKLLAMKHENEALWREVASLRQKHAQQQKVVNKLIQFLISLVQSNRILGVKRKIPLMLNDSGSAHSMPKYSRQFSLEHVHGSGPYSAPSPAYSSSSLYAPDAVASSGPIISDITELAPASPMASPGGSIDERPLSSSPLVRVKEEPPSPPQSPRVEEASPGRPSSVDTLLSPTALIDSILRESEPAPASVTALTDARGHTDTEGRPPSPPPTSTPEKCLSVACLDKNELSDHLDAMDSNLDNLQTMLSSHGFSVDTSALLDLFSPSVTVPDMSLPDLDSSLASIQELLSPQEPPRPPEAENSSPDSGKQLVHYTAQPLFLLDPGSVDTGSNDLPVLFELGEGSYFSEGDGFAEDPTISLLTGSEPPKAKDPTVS
Chain of Hepatocyte nuclear factor 6 (Homo sapiens) (Q9UBC0 whole entry, looked up, the tested form may be a part): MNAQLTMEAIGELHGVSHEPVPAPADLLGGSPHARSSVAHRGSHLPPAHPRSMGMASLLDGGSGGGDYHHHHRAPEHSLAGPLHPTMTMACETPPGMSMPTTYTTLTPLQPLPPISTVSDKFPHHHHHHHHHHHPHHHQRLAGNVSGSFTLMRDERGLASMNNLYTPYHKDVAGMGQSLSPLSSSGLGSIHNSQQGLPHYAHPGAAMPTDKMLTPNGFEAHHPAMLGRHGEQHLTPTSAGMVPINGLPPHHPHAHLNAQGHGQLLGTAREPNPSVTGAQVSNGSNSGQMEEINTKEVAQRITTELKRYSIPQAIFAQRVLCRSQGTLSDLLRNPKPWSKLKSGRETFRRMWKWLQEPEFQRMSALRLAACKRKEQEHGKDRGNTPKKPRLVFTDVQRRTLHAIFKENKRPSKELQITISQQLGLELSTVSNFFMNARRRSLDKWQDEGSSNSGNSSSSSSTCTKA
Chain of Transcription factor E2F1 (Homo sapiens) (Q01094 whole entry, looked up): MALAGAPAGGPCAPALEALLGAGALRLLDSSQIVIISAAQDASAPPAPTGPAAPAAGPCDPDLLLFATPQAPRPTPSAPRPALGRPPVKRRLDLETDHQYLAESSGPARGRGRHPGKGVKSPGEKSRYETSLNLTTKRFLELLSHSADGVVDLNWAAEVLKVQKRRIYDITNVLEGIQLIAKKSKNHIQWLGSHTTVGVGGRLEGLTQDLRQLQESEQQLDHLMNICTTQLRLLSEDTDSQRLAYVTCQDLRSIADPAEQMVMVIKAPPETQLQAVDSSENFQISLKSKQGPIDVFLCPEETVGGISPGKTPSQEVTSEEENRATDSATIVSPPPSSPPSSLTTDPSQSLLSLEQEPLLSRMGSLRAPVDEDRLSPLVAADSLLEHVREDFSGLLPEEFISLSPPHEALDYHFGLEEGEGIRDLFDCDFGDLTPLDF
Chain of Bile acid receptor (Homo sapiens) (Q96RI1 whole entry, looked up): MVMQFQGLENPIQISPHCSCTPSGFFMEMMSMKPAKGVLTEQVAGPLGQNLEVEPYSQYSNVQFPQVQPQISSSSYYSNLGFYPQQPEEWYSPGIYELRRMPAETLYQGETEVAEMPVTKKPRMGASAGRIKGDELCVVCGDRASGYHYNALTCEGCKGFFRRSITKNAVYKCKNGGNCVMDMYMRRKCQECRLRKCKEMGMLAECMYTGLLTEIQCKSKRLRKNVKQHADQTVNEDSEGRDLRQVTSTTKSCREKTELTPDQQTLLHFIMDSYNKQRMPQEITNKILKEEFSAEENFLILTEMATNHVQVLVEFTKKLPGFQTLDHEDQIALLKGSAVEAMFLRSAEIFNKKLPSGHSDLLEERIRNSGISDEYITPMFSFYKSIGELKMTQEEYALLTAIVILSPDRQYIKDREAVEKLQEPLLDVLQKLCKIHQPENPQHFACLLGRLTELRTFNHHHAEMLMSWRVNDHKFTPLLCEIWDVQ

Consider `Cc1c(C(=O)c2c[nH]n(C)c2=O)ccc(S(C)(=O)=O)c1C1=NOCC1`, for which the compound was called inactive in experiment [1], in experiment [2], in [3], in experiment [4], in experiment [5] and in experiment [6]. The result in experiment [7], in experiment [8], in experiment [9], in [10], in experiment [11] and in experiment [12] was inactive. For the same compound, the call in [13], in experiment [14], in [15], in [16], in [17] and in experiment [18] was inactive. Besides, the result in [19] was inactive.
Consider `CCC(C)(O)CCCC(C)C` (centres undefined), for which the outcome in experiment [1], in [2], in experiment [3], in experiment [4], in [5] and in experiment [6] was inactive. Also, the result in experiment [7], in [8], in [9], in experiment [10], in experiment [11] and in experiment [20] was inactive. In addition, the result in [13], in experiment [15], in experiment [16], in [17], in experiment [18] and in experiment [19] was inactive.
By AC50 is commonly meant the midpoint of the concentration-response curve, whichever way the signal moves. Regarding `c1ccc2sc(SSN3CCOCC3)nc2c1`, the outcome in [1], in [2], in experiment [3], in [5], in experiment [6] and in [7] was inactive. Moreover, the outcome in experiment [8], in [10], in experiment [13], in experiment [14], in [15] and in [17] was inactive. The AC50 is 100 µM (active) in experiment [4]; 158 µM (active) in experiment [9]; 79.4 µM (active) in experiment [11]; 105 µM (active) in experiment [20]; 32.2 µM (active) in experiment [16]; 123 µM (active) in [19].
On to `CCCCCC[C@@H](O)C/C=C\CCCCCCCC(=O)OCC(O)CO` (some centres undefined), for which the AC50 is 133 µM (active) in [1]; 151 µM (active) in [4]; 178 µM (active) in [7]; 178 µM (active) in experiment [9]; 128 µM (active) in [10]; 143 µM (active) in experiment [11]. The half-maximal activity concentration (AC50) is 149 µM (active) in experiment [12]; 160 µM (active) in [14]; 67.2 µM (active) in experiment [16]; 184 µM (active) in experiment [18]; 144 µM (active) in experiment [19]. Moreover, the outcome in experiment [2], in [3], in experiment [5], in experiment [6], in experiment [8] and in experiment [13] was inactive. Further, the call in [15] and in experiment [17] was inactive.

For the origin of these results see PubChem BioAssay (EPA / NIEHS).
